# Compound activity: PubChem, National Center for Advancing Translational Sciences (NCATS)
# hERG WT inh: blocks the wildtype human KCNH2 potassium channel; U2OS, BacMam KCNH2, thallium flux FluxOr; active compounds read low; activity change, % at 1.84 µM; 340,000 tested, 0.37% active;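 active means maximum activity change below -70%; inconclusive means maximum activity change between -70% and -50%; inactive means maximum activity change above -50%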
# Target sequence (Q12809 whole entry, looked up): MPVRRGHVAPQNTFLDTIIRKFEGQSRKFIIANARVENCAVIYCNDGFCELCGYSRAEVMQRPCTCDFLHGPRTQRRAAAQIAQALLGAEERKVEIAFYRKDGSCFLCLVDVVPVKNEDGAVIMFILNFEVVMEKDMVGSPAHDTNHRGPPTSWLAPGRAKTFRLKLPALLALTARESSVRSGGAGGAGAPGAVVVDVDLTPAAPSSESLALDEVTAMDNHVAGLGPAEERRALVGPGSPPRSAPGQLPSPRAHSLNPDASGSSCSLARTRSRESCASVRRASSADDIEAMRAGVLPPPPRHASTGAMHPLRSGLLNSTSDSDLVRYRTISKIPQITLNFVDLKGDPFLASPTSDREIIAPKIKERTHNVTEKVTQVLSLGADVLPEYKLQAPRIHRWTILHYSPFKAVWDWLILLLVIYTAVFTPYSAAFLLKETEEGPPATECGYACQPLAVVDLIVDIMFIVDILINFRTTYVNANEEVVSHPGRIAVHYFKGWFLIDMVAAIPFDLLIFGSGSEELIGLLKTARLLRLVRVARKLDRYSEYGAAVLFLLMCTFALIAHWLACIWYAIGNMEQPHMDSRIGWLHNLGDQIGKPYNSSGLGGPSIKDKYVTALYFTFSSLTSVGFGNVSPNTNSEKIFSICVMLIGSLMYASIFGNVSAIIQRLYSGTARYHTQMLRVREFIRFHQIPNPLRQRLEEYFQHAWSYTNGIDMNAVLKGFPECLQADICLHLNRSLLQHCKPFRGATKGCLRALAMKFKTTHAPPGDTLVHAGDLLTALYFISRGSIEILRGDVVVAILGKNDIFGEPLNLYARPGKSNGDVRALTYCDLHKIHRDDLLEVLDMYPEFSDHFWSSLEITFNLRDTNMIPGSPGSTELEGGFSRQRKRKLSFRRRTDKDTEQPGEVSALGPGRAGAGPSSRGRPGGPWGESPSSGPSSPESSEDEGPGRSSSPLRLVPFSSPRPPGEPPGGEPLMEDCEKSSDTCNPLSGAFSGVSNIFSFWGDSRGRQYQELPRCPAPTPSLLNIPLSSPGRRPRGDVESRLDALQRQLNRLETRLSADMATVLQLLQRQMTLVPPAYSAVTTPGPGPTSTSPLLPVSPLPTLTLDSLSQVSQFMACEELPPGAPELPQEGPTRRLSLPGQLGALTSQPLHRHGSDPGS
#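 U2OS cells were transduced with wild-type KCNH2 virus (2.03 x 10^8 / mL) for 4 h at room temperature, then cultured overnight at 37 C. Thallium flux was read with FluxOr dye. Rate constants were normalized to DMSO controls.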
# 12-LOX inh: blocks human arachidonate 12S-lipoxygenase; P18054; purified 12hLO, xylenol orange hydroperoxide absorbance; Potency, µM (titrated, usually from 108 µM), usual class: inhibitors; 580,000 tested, 1.1% active; active means well fitted inhibition curve with a large enough effect; inconclusive means small, poorly fitted or top-dose-only effect, or another doubt; inactive means no such curve, though single readings can be large or run the other way
#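 Purified human 12hLO at 150 nM in 25 mM Hepes, 0.01% Triton X-100, pH 7.0, preincubated 15 min at room temperature with compound. Reaction started with 40 uM arachidonic acid, 30 min at room temperature. Hydroperoxide measured by Fe-xylenol orange, 573/405 nm absorbance ratio.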
# ClpP mod: qHTS Assay for Activators of ClpP | 340,000 tested, 1.9% active | AID 651965, 2013 | purified B. subtilis ClpP, FRET peptide cleavage, 20 min | Potency, µM (series often up to 57.5 µM) | ATP-dependent Clp protease proteolytic subunit (Bacillus subtilis (strain 168)), P80244; active means well fitted falling curve with a large enough effect; inconclusive means small, poorly fitted or top-dose-only effect; inactive means no such curve, though single readings can be large or run the other way; further: the source files actives as falling curves though it sought activators and does not explain the sign; nearly all actives have a fitted effect of over 65% in size
#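 FRET quenching reversal measured ClpP activation: 10 microg/mL B. subtilis ClpP at pH 8 with the FRET-FV decapeptide, read at 430 nm after 320 nm excitation. The 20-min minus 0-min signal was scaled between DMSO/no-enzyme wells and ADEP (5.8 microM final).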
# KCNH2 3.1 block: KCNH2 3.1 (human) potassium channel inhibition; U2OS KCNH2 3.1, thallium flux FluxOr; active compounds read low; activity change, % (tested at about 1.8 µM); 340,000 tested, 0.95% active; AID 720553;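 active means maximum activity change below -70%; inconclusive means maximum activity change from -70% to -50%; inactive means maximum activity change above -50%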;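 further: thallium influx rate constant from kinetic fluorescence after stimulation buffer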
#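 Virally transduced U2OS (3.1 isoform, 4 h infection in dark at RT) → overnight 37 C → FluxOr + Red40 in HBSS/HEPES, 45 min → stimulation buffer, 2 min kinetic read → rate constant vs DMSO controls.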
# Chronic BCR inh: chronic active BCR signaling inhibition; ABC-DLBCL IkBa-CBG/CBR reporter, luminescence ratio, 4 h; Potency, µM (titrated, usually from 46.1 µM), hits mostly inhibitors; 340,000 tested, 0.05% active; active means well fitted inhibition curve with a large enough effect in the signal ratio, with a control signal flat, not every such curve was filed as active; inconclusive means small, poorly fitted or top-dose-only effect, or effect the other way, or a change in a side signal; the % refers to the signal ratio
#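 TMD8 human ABC-DLBCL cells with doxycycline-inducible IκBα–green luciferase fusion and unfused red luciferase, in 0.5% FBS medium; compounds up to 46 uM, 4 h at 37C. Green/red luminescence ratio, filter-overlap corrected, fitted to concentration-response curves.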
# LDHA block: blocks human lactate dehydrogenase A | activity change, % (values are at about 110 or 230 µM) | purified LDHA, NADH/diaphorase-resazurin fluorescence; active compounds read low | AID 1347041 | 480,000 tested, 0.15% active; in the data active means activity change below about -30%; inconclusive means mostly about -25% to -30%
#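 LDH5 2 nM; NADH 0.06 mM, pyruvate 0.2 mM; 200 mM Tris pH 7.4, EDTA, Tween-20; 5 min RT. Detection: diaphorase 0.133 mg/mL + resazurin 37 µM, fluorescence ex540/em590 at 0 and 20 min; normalized to enzyme-free and DMSO wells.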
# A number is an active result; i = inactive; ? = inconclusive; nt = no result given. Only some compounds are listed: those with a hit (about 3% of all), similar ones and a draw of the others.
SMILES,hERG WT inh,12-LOX inh,ClpP mod,KCNH2 3.1 block,Chronic BCR inh,LDHA block
Cc1nc(NC(=O)CSc2nnc(C3CC3)n2C)sc1C,-254,?,nt,i,?,i
CN(C)c1ccc(/C=C/C(=O)c2cccc(Br)c2)cc1,-149,i,i,-115,?,i
Cc1nn(Cc2cc(C(=O)O)c3ccccc3n2)c(C)c1Cl,nt,?,nt,nt,nt,i
CCSC1=N/C(=C\c2ccc3c(c2)OCO3)C(=O)S1,i,i,i,i,?,i
O=C(CSc1nc2ccccc2s1)N1N=C(c2cccs2)CC1c1ccc(F)cc1 (centres undefined),i,i,28µM,i,i,i
COc1ccc(OCc2cc(C(=O)NCCN3CCCc4ccccc43)no2)c(Cl)c1,i,16µM,i,i,?,i
CCOC(=O)Cc1cc(=O)n(-c2nc3ccccc3s2)[nH]1,i,7.94µM,i,i,i,i
O=C(COC(=O)c1cc(=O)c2ccccc2o1)NC1CC1,nt,i,nt,nt,nt,i
CCCCNC(=O)CN1CCN(c2ncc(NC(=O)c3ccc(Cl)cc3)cc2C(=O)O)CC1,nt,35µM,i,nt,i,i
CCCCc1[nH]c(=O)c(C#N)c2c1CSC(C)(C)C2,i,?,?,i,i,i
O=C(NC(=S)NC1CCCc2ccccc21)c1ccc(F)cc1 (centres undefined),i,18µM,i,i,?,i
CCC(=O)c1c(-c2ccccc2)nc2n(CCN3CCOCC3)c3ccccc3n12,nt,?,nt,nt,nt,i
CC(C)c1ccc(S(=O)(=O)N(C)CC2CCOCC2)cc1,nt,i,nt,nt,nt,nt
CC(=O)c1cccc(NC(=O)CN2C(=O)NC(c3ccc(C)cc3)C3=C2COC3=O)c1 (centres undefined),nt,i,nt,nt,nt,nt
COC(=O)N1CCC2(C1)C(=NC1CCCC1)NC(=O)N2c1cccnc1 (centres undefined),nt,i,nt,nt,nt,nt
Cc1ccc2sc(N3CCN(C(=O)c4ccc([N+](=O)[O-])o4)CC3)nc2c1C,-139.0,i,i,-201.1,i,i
Cc1ccc(NC(=O)C2=Cc3sc4c(c3CS2)CCCC4)cc1C,nt,7.1µM,nt,nt,nt,i
O=C(CN1C(=O)COc2ccc(S(=O)(=O)N3CCCC3)cc21)NC1CC1,-83.4,i,i,i,i,i
O=C1NCc2ccccc2CC12CCN(Cc1ccnc3ccccc13)CC2,nt,28µM,nt,nt,nt,nt
O=C(Cc1cccs1)N(Cc1ccccn1)C1CC1,nt,?,nt,nt,nt,i
CCN(c1ccccc1)S(=O)(=O)c1ccc(OC)c(NC(=O)CNC)c1,i,?,nt,i,i,i
Cc1ccc(CNC(=O)c2cnc(N3CCCCC3)c3ccccc23)cc1,nt,i,?,nt,nt,i
CCCC[C@@H]1CNC(=O)C(=O)N1CC1CCCCC1,nt,i,i,nt,nt,i
CCN1CCN(Cc2cc(=O)oc3cc(C)c(Cl)cc23)CC1,nt,?,nt,nt,nt,i
S=C(NCc1ccc(Cl)cc1)Nc1ccc(Br)cn1,nt,4.5µM,nt,nt,nt,i
SMILES,hERG WT inh,12-LOX inh,ClpP mod,KCNH2 3.1 block,Chronic BCR inh,LDHA block
COc1ccc2c(c1)sc1ncc(C(=O)NCc3ccccc3F)c(=O)n12,nt,i,11µM,nt,nt,i
CCc1ccc(NC(=O)c2cc(=O)c3ccc(C)cc3o2)cc1,nt,i,nt,nt,nt,i
Cc1noc(CSc2ccccc2C(=O)N2CC=C(c3ccccc3)CC2)n1,nt,?,nt,nt,nt,i
O=C(Nc1ccc2[nH]c(=S)sc2c1)Nc1ccccc1F,i,14µM,i,i,?,i
CN(C)C[C@@H]1CN(c2ccccn2)C[C@H]1NC(=O)c1cccn1C,nt,i,nt,nt,nt,nt
N#Cc1c(N2CCCC2)nc(N)c2c(N)nc(N3CCCC3)cc12,i,i,7.9µM,i,i,i
O=C(/C=C/c1ccc(O)c(O)c1)c1ccc(O)cc1O,nt,8.9µM,nt,nt,nt,nt
CCn1c(SCC(=O)Nc2ccc(F)cc2C)nnc1C(C)NC(=O)c1ccco1 (centres undefined),nt,i,nt,nt,nt,i
COc1ccc(C(=O)Nc2nc3ccc4nc(C)sc4c3s2)cc1,i,i,?,-94.1,?,i
Cc1ccc(CNC(=O)c2cc3cc(C)ccc3[nH]2)cc1,nt,?,nt,nt,nt,i
